In the antibiotic and cytotoxicity screens of Wong et al. (2023):
In all, about 39,000 compounds went through this assay and about 3,300 (8.5%) were called active. The sample as a whole holds a higher share of actives than the screen did.

These compounds were tested on HepG2 (assay: cytotoxicity call (relative viability < 0.9)). Conditions: 10 µM.

Q: C[C@H]1CN([C@@H](C)CO)C(=O)c2cccc(NS(=O)(=O)c3ccc(Cl)cc3)c2O[C@H]1CN(C)Cc1ccc(-c2ccccc2)cc1 was tested. Which cytotoxicity call did it give?
A: inactive

Q: For COc1ccc(NC(=O)N(C)C[C@H]2Oc3c(NS(C)(=O)=O)cccc3C(=O)N([C@H](C)CO)C[C@H]2C)cc1, which cytotoxicity call is on record?
A: inactive

Q: Cc1noc(C)c1S(=O)(=O)N(C)C[C@H]1Oc2ccc(NC(=O)Nc3ccccc3)cc2CC(=O)N([C@H](C)CO)C[C@@H]1C was tested. Which cytotoxicity call did it give?
A: inactive

Q: With O=S1(=O)CC=CC1 as the compound, how does the cytotoxicity call read?
A: inactive

Q: With O=C(C[C@H]1CC[C@H](NC(=O)c2cccnc2)[C@H](CO)O1)NCCN1CCCCC1 as the compound, how does the cytotoxicity call read?
A: inactive

Q: For CNC1C(OC2C(OC3C(O)C(O)C(NC(=N)N)C(O)C3NC(=N)N)OC(C)C2(O)C=O)OC(CO)C(O)C1O.O=S(=O)(O)O (centres undefined) [STREPTOMYCIN SULFATE [5mM; 10% aq DMSO + 5mM ethanolamine] ], which cytotoxicity call is on record?
A: inactive

Q: For COc1ccc(CN(C)C[C@H]2Oc3ccc(NC(=O)Nc4ccc(C(F)(F)F)cc4)cc3CC(=O)N([C@H](C)CO)C[C@H]2C)cc1, which cytotoxicity call is on record?
A: active

Q: COc1cccc2c1C(=O)c1c(O)c3c(c(O)c1C2=O)CC(O)(C(C)=O)CC3OC1CC(N)C(O)C(C)O1.Cl (centres undefined) was tested. Which cytotoxicity call did it give?
A: active

Q: O=C(C[C@@H]1CC[C@H](NC(=O)CN2CCOCC2)[C@H](CO)O1)NCCc1ccncc1 was tested. Which cytotoxicity call did it give?
A: inactive

Q: Which cytotoxicity call does the source give for CN1C(=O)c2cc(NC(=O)c3ccc(F)cc3)ccc2OC[C@@H]2O[C@H](CC(=O)N3CCOCC3)CC[C@@H]21 here?
A: inactive

Q: Which cytotoxicity call does the source give for C[C@@H]1CN([C@@H](C)CO)C(=O)c2cc(NC(=O)Nc3ccc(C(F)(F)F)cc3)ccc2O[C@H]1CN(C)Cc1ccc(C(=O)Nc2ccccc2N)cc1 here?
A: active

Q: For Cc1noc(C)c1S(=O)(=O)Nc1ccc2c(c1)C(=O)N([C@H](C)CO)C[C@H](C)[C@H](CN(C)C(=O)Nc1ccccc1)O2, which cytotoxicity call is on record?
A: inactive

Q: With COc1cc2ccc(=O)oc2c(O[C@H]2O[C@@H](CO)[C@@H](O)[C@@H](O)[C@@H]2O)c1O as the compound, how does the cytotoxicity call read?
A: inactive

Q: N=C(N)NCCCCN.O=S(=O)(O)O was tested. Which cytotoxicity call did it give?
A: inactive

Q: How did the cytotoxicity call turn out when CN1C[C@@H]2CN(C(=O)[C@H]3CCOC3)C[C@H]2C1=O was run?
A: inactive

Q: How did the cytotoxicity call turn out when C[C@@H]1CCCCO[C@H](CN(C)Cc2ccc(C(F)(F)F)cc2)[C@@H](C)CN([C@H](C)CO)C(=O)c2cc(NS(=O)(=O)c3ccc(Cl)cc3)ccc2O1 was run?
A: active

Q: Which cytotoxicity call does the source give for C[C@@H]1CN([C@@H](C)CO)C(=O)c2c(c3ccccc3n2C)-c2ccccc2CO[C@@H]1CN(C)Cc1ccc2c(c1)OCCN2C here?
A: inactive

Q: Which cytotoxicity call does the source give for COc1ccc(NC(=O)Nc2ccc3c(c2)CC(=O)N([C@@H](C)CO)C[C@@H](C)[C@@H](CN(C)Cc2ccc(C(F)(F)F)cc2)O3)cc1 here?
A: active

Q: Which cytotoxicity call does the source give for Cc1ccc(S(=O)(=O)N(C)C[C@@H]2Oc3ccc(NC(=O)CCCN(C)C)cc3C(=O)N([C@H](C)CO)C[C@@H]2C)cc1 here?
A: inactive

Q: For C[C@@H]1CN([C@@H](C)CO)C(=O)c2cc(NS(=O)(=O)c3ccc(Cl)cc3)ccc2O[C@@H](C)CCCCO[C@H]1CN(C)CC1CCCCC1, which cytotoxicity call is on record?
A: inactive

Q: For COCC(=O)Nc1ccc2c(c1)C(=O)N(C)[C@H]1CC[C@@H](CC(=O)NC3Cc4ccccc4C3)O[C@@H]1CO2, which cytotoxicity call is on record?
A: inactive

Q: For C[C@H](CO)N1C[C@H](C)[C@H](CN(C)Cc2ccc(-c3ccccc3)cc2)Oc2ccc(NC(=O)Nc3ccc(F)cc3)cc2C1=O, which cytotoxicity call is on record?
A: inactive

Q: C[C@H]1CCCCO[C@H](CN(C)Cc2ccccc2)[C@@H](C)CN([C@@H](C)CO)C(=O)c2cc(NS(=O)(=O)c3ccc(Cl)cc3)ccc2O1 was tested. Which cytotoxicity call did it give?
A: inactive

Q: With CN1CCC(=C2c3ccccc3C=Cc3ccccc32)CC1.Cl as the compound, how does the cytotoxicity call read?
A: active

Q: For COc1ccc(CN(C)C[C@H]2OCCCC[C@H](C)Oc3ccc(NC(=O)Nc4ccc(C(F)(F)F)cc4)cc3C(=O)N([C@@H](C)CO)C[C@@H]2C)cc1, which cytotoxicity call is on record?
A: active

Q: For COc1cc2c(cc1OC)-c1c(oc3cc4c(cc3c1=O)CCO4)CO2, which cytotoxicity call is on record?
A: inactive

Q: C[C@H](O)C#Cc1ccc2c(c1)O[C@H](CN(C)C(=O)c1ccncc1)[C@H](C)CN([C@@H](C)CO)S2(=O)=O was tested. Which cytotoxicity call did it give?
A: inactive

Q: How did the cytotoxicity call turn out when COc1ccc(NC(=O)N(C)C[C@H]2Oc3c(NC(=O)c4cnccn4)cccc3C(=O)N([C@H](C)CO)C[C@@H]2C)cc1 was run?
A: inactive

Q: Which cytotoxicity call does the source give for C[C@@H]1CCCCO[C@@H](CN(C)S(=O)(=O)c2cccs2)[C@@H](C)CN([C@H](C)CO)C(=O)c2cc(NC(=O)Nc3ccc(F)cc3)ccc2O1 here?
A: inactive

Q: With O=C(O)c1cc(O)ccc1O [listing 1 of 2 here] as the compound, how does the cytotoxicity call read?
A: inactive

Q: With COc1ccccc1[C@@H](NC(=O)C1CCN(CCn2cnc3c2c(=O)n(C)c(=O)n3C)CC1)c1ccccn1 as the compound, how does the cytotoxicity call read?
A: inactive

Q: Which cytotoxicity call does the source give for Cc1noc(C)c1S(=O)(=O)Nc1ccc2c(c1)C(=O)N([C@H](C)CO)C[C@@H](C)[C@@H](CN(C)Cc1ccc(Cl)c(Cl)c1)OCCCC[C@H](C)O2 here?
A: active

Q: COc1ccc(S(=O)(=O)N2C[C@H](O)COC[C@H]3O[C@H](CC(=O)NCc4ccc(Cl)c(Cl)c4)CC[C@@H]32)cc1 was tested. Which cytotoxicity call did it give?
A: inactive

Q: With C[C@@H]1CN([C@@H](C)CO)C(=O)Cc2cc(NC(=O)C3CC3)ccc2O[C@H]1CN(C)Cc1ccc(Oc2ccccc2)cc1 as the compound, how does the cytotoxicity call read?
A: inactive

Q: Which cytotoxicity call does the source give for C[C@H](O)C#Cc1ccc2c(c1)O[C@@H](CN(C)C(=O)c1ccncc1)[C@H](C)CN([C@H](C)CO)S2(=O)=O here?
A: inactive

Q: With CC(CCC(=O)O)C1CCC2C3C(O)CC4CC(O)CCC4(C)C3CC(O)C12C (centres undefined) as the compound, how does the cytotoxicity call read?
A: inactive

Q: Which cytotoxicity call does the source give for C[C@H]1CN([C@@H](C)CO)C(=O)c2cc(C#CC3CC3)cnc2O[C@H]1CN(C)S(=O)(=O)c1cccc(F)c1 here?
A: inactive

Q: O=C(O)c1cc(O)ccc1O [listing 2 of 2 here] was tested. Which cytotoxicity call did it give?
A: inactive

Q: With CO[C@H]1CN(C)C(=O)c2cc(NC(=O)C3CC3)ccc2OC[C@@H](C)N(C(=O)CN2CCOCC2)C[C@@H]1C as the compound, how does the cytotoxicity call read?
A: inactive

Q: With CC(C)[Si]1(C(C)C)O[C@@H](c2ccccc2)c2cc(C3CC3)nc(-c3ccc(Oc4ccccc4)cc3)c21 as the compound, how does the cytotoxicity call read?
A: inactive

Q: With c1ccc2c(-c3cn[nH]c3)ccnc2c1 as the compound, how does the cytotoxicity call read?
A: inactive

Q: C[C@@H]1CCCCO[C@@H](CN(C)Cc2ccc3c(c2)OCO3)[C@@H](C)CN([C@H](C)CO)C(=O)c2cc(NC(=O)Nc3ccc4c(c3)OCO4)ccc2O1 was tested. Which cytotoxicity call did it give?
A: inactive

Q: COc1ccc(CN(C)C[C@H]2OCCCC[C@H](C)Oc3ccc(NC(=O)Nc4ccccc4)cc3C(=O)N([C@@H](C)CO)C[C@@H]2C)cc1 was tested. Which cytotoxicity call did it give?
A: inactive

Q: How did the cytotoxicity call turn out when O=C1c2ccccc2[C@](Cc2ccccc2I)(C(=O)NCC(F)(F)F)[C@H](c2ccc(CO)cc2)N1C1CCCCC1 was run?
A: inactive

Q: For C/C=C/c1cccc(-c2nc(C(=O)NCc3ccc(OC)cc3)cc3c2[C@@H](CCO)N([S@](=O)C(C)(C)C)C3)c1, which cytotoxicity call is on record?
A: inactive

Q: C[C@@H]1CCCCO[C@@H](CN(C)C(=O)Nc2ccc(F)cc2)[C@H](C)CN([C@@H](C)CO)C(=O)c2cc(NC(=O)Nc3ccccc3)ccc2O1 was tested. Which cytotoxicity call did it give?
A: inactive

Q: How did the cytotoxicity call turn out when C[C@@H]1CN([C@@H](C)CO)S(=O)(=O)c2ccc(C#Cc3ccncc3)cc2O[C@H]1CN(C)S(=O)(=O)c1ccccc1 was run?
A: active

Q: With C[C@H]1CN([C@@H](C)CO)C(=O)c2cc(NC(=O)Nc3ccc(F)cc3)ccc2O[C@@H]1CN(C)Cc1ccc(Oc2ccccc2)cc1 as the compound, how does the cytotoxicity call read?
A: active

Q: For C[C@@H]1CCCCO[C@H](CN(C)CC2CC2)[C@@H](C)CN([C@H](C)CO)C(=O)c2cc(NC(=O)Cc3ccccc3)ccc2O1, which cytotoxicity call is on record?
A: inactive

Q: For COc1ccc(C[C@H](NC(=O)[C@H](C)NC(=O)CN2CCOCC2)C(=O)N[C@@H](Cc2ccccc2)C(=O)[C@@]2(C)CO2)cc1, which cytotoxicity call is on record?
A: active

Q: CN(C)CCCN1C(=O)[C@@]2(Cc3ccccc31)c1ccccc1C(=O)N(C1CCCCC1)[C@H]2c1ccc(CO)cc1 was tested. Which cytotoxicity call did it give?
A: inactive

Q: C[C@@H]1CCCCO[C@H](CN(C)C(=O)NC2CCCCC2)[C@H](C)CN([C@H](C)CO)C(=O)c2cc(NC(=O)Nc3cccc4ccccc34)ccc2O1 was tested. Which cytotoxicity call did it give?
A: inactive

Q: For C[C@@H]1CN([C@@H](C)CO)C(=O)c2c(c3ccccc3n2C)-c2ccccc2CO[C@H]1CN(C)Cc1cccc(F)c1, which cytotoxicity call is on record?
A: inactive

Q: CC(C)CNC(=O)[C@@]1(c2ccc([N+](=O)[O-])cc2)CC(=O)N(CC23CC4CC(CC(C4)C2)C3)[C@@H]1c1ccc(CO)cc1I was tested. Which cytotoxicity call did it give?
A: inactive

Q: C[C@@H]1CN([C@@H](C)CO)C(=O)c2cc(NC(=O)Cc3ccccc3)ccc2O[C@H]1CN(C)Cc1ccc(Oc2ccccc2)cc1 was tested. Which cytotoxicity call did it give?
A: inactive

Q: For C[C@@H](O)CNC(=O)C(=O)NC(C)(C)C, which cytotoxicity call is on record?
A: inactive

Q: How did the cytotoxicity call turn out when C[C@@H]1CCCCO[C@@H](CN(C)Cc2ccccc2)[C@H](C)CN([C@H](C)CO)C(=O)c2cc(NC(=O)Nc3cccc4ccccc34)ccc2O1 was run?
A: inactive

Q: C[C@H](CO)N1C[C@H](C)[C@@H](CN(C)Cc2ccc(C(F)(F)F)cc2)OCCCC[C@H](C)Oc2ccc(NC(=O)C3CCCCC3)cc2C1=O was tested. Which cytotoxicity call did it give?
A: inactive

Q: With Cc1noc(C)c1NC(=O)Nc1ccc2c(c1)C(=O)N([C@H](C)CO)C[C@@H](C)[C@H](CN(C)Cc1ccccc1)OCCCC[C@@H](C)O2 as the compound, how does the cytotoxicity call read?
A: inactive

Q: For Cc1noc(C)c1S(=O)(=O)Nc1cccc2c1O[C@H](CN(C)S(=O)(=O)c1ccc(Cl)cc1)[C@H](C)CN([C@H](C)CO)C2=O, which cytotoxicity call is on record?
A: inactive

Q: How did the cytotoxicity call turn out when O=c1ccc(=O)n(CCO)[nH]1 was run?
A: inactive

Q: How did the cytotoxicity call turn out when COc1ccc(S(=O)(=O)N(C)C[C@@H]2OCCCC[C@@H](C)Oc3ccc(NC(=O)Nc4ccc(F)cc4)cc3C(=O)N([C@@H](C)CO)C[C@@H]2C)cc1 was run?
A: inactive

Q: With C[C@H](CO)N1C[C@H](C)[C@H](CN(C)C(=O)CN(C)C)Oc2cc(C#CCC3CCCC3)ccc2S1(=O)=O as the compound, how does the cytotoxicity call read?
A: inactive

Q: How did the cytotoxicity call turn out when Cc1ccc(S(=O)(=O)Nc2ccc3c(c2)C(=O)N([C@@H](C)CO)C[C@H](C)[C@H](CN(C)C(=O)CCC(F)(F)F)OCCCC[C@H](C)O3)cc1 was run?
A: inactive

Q: COc1ccc(NC(=O)Nc2ccc3c(c2)C(=O)N([C@@H](C)CO)C[C@H](C)[C@@H](CN(C)Cc2ccc(C(F)(F)F)cc2)OCCCC[C@@H](C)O3)cc1 was tested. Which cytotoxicity call did it give?
A: active

Q: For CONC(=O)Nc1ccc(-c2sc3c(c2CN(C)Cc2ccccc2)c(=O)n(-c2ccccc2)c(=O)n3Cc2c(F)cccc2F)cc1, which cytotoxicity call is on record?
A: inactive

Q: With CN(C)CCCNC(=O)C[C@@H]1CC[C@H]2[C@@H](COc3ccc(NC(=O)c4cccc(F)c4)cc3C(=O)N2C)O1 as the compound, how does the cytotoxicity call read?
A: inactive

Q: Which cytotoxicity call does the source give for C[C@H](CO)N1C[C@H](C)[C@@H](CN(C)Cc2ccc(-c3ccccc3)cc2)Oc2c(NC(=O)c3ccncc3)cccc2C1=O here?
A: active

Q: C[C@H]1CN([C@@H](C)CO)C(=O)c2cc(NC(=O)Nc3ccc(C(F)(F)F)cc3)ccc2O[C@@H]1CN(C)Cc1ccc(C(=O)Nc2ccccc2N)cc1 was tested. Which cytotoxicity call did it give?
A: inactive
